# Results taken from PubChem BioAssay (NCATS).
# Results filed as inconclusive are left out. Active and inactive are the calls of the source. Calls follow the shape of the dose curve; as a rule, active = well fitted cell-killing curve with a large enough effect; inconclusive = small, poorly fitted or top-dose-only effect, or effect the other way; inactive = no such curve, though single readings can be large or run the other way.
# Experiment: Quantitative High-Throughput drug screen in 47 multiple myeloma cell lines against the NCATS MIPE library collection: OCIMY5_PLB cell viability assay (AID 1918988); also: nearly all actives have a fitted effect of over 65% in size;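 as to viability, % of control: 100% = DMSO-treated wells and 0% = wells with media alone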
# Details: OCI-MY5 myeloma viability, ATP luminescence, 48 h; series mostly up to 45.8 µM; viability, % of control: at the top concentration
# How it was run: (§1)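 Plated at 500 cells per well, myeloma lines received MIPE 4.0 compounds by pin tool. Following 48 h culture at 37 °C, CellTiter-Glo luminescence gave viability relative to DMSO and media-only controls.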
# Potency is read from the fitted curve at half-maximal effect.
Compound,Potency,"viability, % of control"
Cc1c(C(=O)c2cccc3ccccc23)c2cccc3c2n1[C@H](CN1CCOCC1)CO3,23.5 µM (active),–
CC(C)[C@H]1C(=O)N[C@H](CO)Cc2c[nH]c3cccc(c23)N1C,–,140% (inactive)
C[C@]12CC[C@H]3[C@@H](CCC4=CC(=O)CC[C@@]43C)[C@H]1CC[C@H]2OC(=O)CCC1CCCC1,20.9 µM (active),–
COc1ccc2c(c1)CN(C)CC2c1ccc(Cl)c(Cl)c1 (stereo not given),11.8 µM (active),–
Cc1ccccc1-n1c(Cn2cnc3c(N)ncnc32)nc2cccc(C)c2c1=O,1.66 µM (active),–
CN[C@@H]1Cc2cccc3[nH]c(=O)n(c23)C1,20.9 µM (active),–
CCNC(=O)CC1N=C(c2ccc(Cl)cc2)c2cc(OC)ccc2-n2c(C)nnc21 (stereo not given),6.62 µM (active),–
C[C@]12COC(=O)C[C@@H]1CC[C@@H]1[C@H]2CC[C@@]2(C)[C@H]1CC[C@]2(C)O,–,156% (inactive)
O=S(=O)(CC1CS1)c1ccc(Oc2ccccc2)cc1 (stereo not given),20.9 µM (active),–
C=CCON=C(C[C@H]1O[C@@H]2O[C@]3(C)CC[C@@H]4[C@H](C)CC[C@@H]([C@H]1C)[C@@]24OO3)[C@H]1O[C@@H]2O[C@]3(C)CC[C@H]4[C@H](C)CC[C@@H]([C@@H]1C)[C@@]24OO3,0.187 µM (active),–
N#C[C@H](O[C@@H]1O[C@H](CO[C@@H]2O[C@H](CO)[C@H](O)[C@H](O)[C@H]2O)[C@H](O)[C@H](O)[C@H]1O)c1ccccc1,20.9 µM (active),–

# Experiment: Quantitative High-Throughput drug screen in 47 multiple myeloma cell lines against the NCATS MIPE library collection: OPM1_PLB cell viability assay (AID 1918989); also: nearly all actives have a fitted effect of over 40% in size;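 as to viability (% of control): 100% = DMSO-only wells and 0% = media-only wells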
# Details: CellTiter-Glo, 48 h; series mostly up to 45.8 µM; viability (% of control): at the top concentration
# How it was run: as §1
Compound,viability (% of control),Potency
CC(=O)OCC1=C(C(=O)O)N2C(=O)[C@@H](N)[C@@H]2SC1,154% (inactive),–
Cc1c(C(=O)c2cccc3ccccc23)c2cccc3c2n1[C@H](CN1CCOCC1)CO3,–,23.5 µM (active)
CCOC(=O)c1c(C(C#N)=CN)c2ccc(Cl)c(Cl)c2n1C,104% (inactive),–
COC1=C[C@@H]2[C@@H]3Cc4ccc(OC)c(O)c4[C@]2(CCN3C)CC1=O,–,9.35 µM (active)
CC(C)[C@H]1C(=O)N[C@H](CO)Cc2c[nH]c3cccc(c23)N1C,–,0.372 µM (active)
COc1cc([C@@H]2c3cc4c(cc3[C@@H](O)C3COC(=O)C32)OCO4)cc(OC)c1O (stereo not given in full),–,0.0526 µM (active)
CC(=O)O[C@@]12CO[C@H]1C[C@H](O)[C@@]1(C)C(=O)[C@H](O)C3=C(C)[C@@H](O)C[C@@](O)([C@@H](OC(=O)c4ccccc4)[C@@H]21)C3(C)C,–,1.32 µM (active)
C=C[C@@H]1CN2CCC1C[C@@H]2[C@@H](O)c1ccnc2ccccc12 (stereo not given in full),–,16.6 µM (active)
COc1ccc2c(c1)CN(C)CC2c1ccc(Cl)c(Cl)c1 (stereo not given),–,18.7 µM (active)
O=C(NCC1CCOCC1)c1cnc(Nc2ccc(Cl)cc2Cl)nc1C(F)(F)F,142% (inactive),–
Cc1ccccc1-n1c(Cn2cnc3c(N)ncnc32)nc2cccc(C)c2c1=O,–,0.332 µM (active)
CN[C@@H]1Cc2cccc3[nH]c(=O)n(c23)C1,126% (inactive),–
CC(=O)Nc1ccc(OC[C@](C)(O)C(=O)Nc2ccc([N+](=O)[O-])c(C(F)(F)F)c2)cc1,96.4% (inactive),–
O=C1CCC[C@@H]2[C@H]3CCCN4CCC[C@@H](CN12)[C@@H]34,104% (inactive),–
CC(C)N[C@@H]1CCn2c(=O)[nH]c3cccc(c32)[C@@H]1O,–,11.8 µM (active)
COc1ccc(N(C(=O)Oc2c(C)cccc2C)c2ccnc(Nc3ccc(N4CCN(C)CC4)cc3)n2)c(OC)c1,–,20.9 µM (active)
Cc1ccccc1-n1c(Cn2ncc3c(N)ncnc32)nc2cccc(C)c2c1=O,–,0.148 µM (active)
C[C@]12COC(=O)C[C@@H]1CC[C@@H]1[C@H]2CC[C@@]2(C)[C@H]1CC[C@]2(C)O,133% (inactive),–
O=S(=O)(CC1CS1)c1ccc(Oc2ccccc2)cc1 (stereo not given),–,18.7 µM (active)
C=CCON=C(C[C@H]1O[C@@H]2O[C@]3(C)CC[C@@H]4[C@H](C)CC[C@@H]([C@H]1C)[C@@]24OO3)[C@H]1O[C@@H]2O[C@]3(C)CC[C@H]4[C@H](C)CC[C@@H]([C@@H]1C)[C@@]24OO3,–,0.526 µM (active)
c1cc2c(cc1[C@H]1OC[C@H]3[C@H]1CO[C@H]3c1ccc3c(c1)OCO3)OCO2,118% (inactive),–
CC(C)(O)C(=O)Nc1ccc([N+](=O)[O-])c(C(F)(F)F)c1,–,20.9 µM (active)
Cc1nc(-c2ccc(-c3ccc(C(=O)N4CCc5cc6c(cc54)C4(CCN(C)CC4)CO6)cc3)c(C)c2)no1,121% (inactive),–
Clc1ccccc1C(c1ccccc1)(c1ccccc1)n1cccn1,131% (inactive),–
COc1ccc(C(=O)c2c(C)n(CCN3CCOCC3)c3cc(I)ccc23)cc1,–,18.7 µM (active)
Cc1c(C(=O)Nc2cccc(C(F)(F)F)c2)cc(-c2ccccc2)n1CCCN1CCOCC1,–,18.7 µM (active)
N#C[C@H](O[C@@H]1O[C@H](CO[C@@H]2O[C@H](CO)[C@H](O)[C@H](O)[C@H]2O)[C@H](O)[C@H](O)[C@H]1O)c1ccccc1,–,26.4 µM (active)
CCOP(=O)(OCC)C(C)NC(=O)N(CCCl)N=O (stereo not given),139% (inactive),–
COC[C@H]1OC(=O)c2coc3c2[C@@]1(C)C1=C(C3=O)[C@@H]2CC[C@H](O)[C@@]2(C)C[C@@H]1OC(C)=O,–,0.332 µM (active)
